Screens: PubChem, several laboratories
RecA splice inh = Mtb RecA intein splicing inhibition; P9WHJ3; cell-free RecA intein splicing, fluorescence; inhibition, % (concentration not given with the values); actives 0.75% (n = 290,000); AID 2221; in the data active = inhibition above about 30%;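 also: 0% = vehicle wells and 100% = reference inhibitor control wells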
FBA Mtb inh = Mtb fructose-bisphosphate aldolase inhibition | inhibition, % at 1 µM | AID 588726 | actives 2.3% (n = 360,000) | P9WQA3 | purified M. tuberculosis FBA, fluorescence read-out; in the data active = inhibition above about 27%;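 also: 0% = vehicle and 100% = reference inhibitor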
Target sequence (P9WQA3 whole entry, looked up): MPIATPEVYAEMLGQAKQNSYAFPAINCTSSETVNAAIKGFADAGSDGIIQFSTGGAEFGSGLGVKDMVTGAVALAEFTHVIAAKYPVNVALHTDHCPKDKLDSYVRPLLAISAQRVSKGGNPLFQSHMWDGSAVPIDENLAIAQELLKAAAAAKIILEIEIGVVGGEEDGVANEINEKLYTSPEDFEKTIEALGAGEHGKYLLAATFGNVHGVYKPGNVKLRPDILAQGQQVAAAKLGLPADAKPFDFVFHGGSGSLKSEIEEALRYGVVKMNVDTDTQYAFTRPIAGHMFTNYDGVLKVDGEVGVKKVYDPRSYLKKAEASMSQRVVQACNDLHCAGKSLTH
GDH-TPI counter = GDH-TPI coupled enzyme inhibition counter-screen | GDH-TPI coupled enzyme counterscreen, NADH absorbance | inhibition, % at 4.8 µM | actives 1.2% (n = 360,000) | AID 588335;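 also: 0% = DMSO wells and 100% = wells lacking the enzyme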
DUSP3 inh = DUSP3 (human) phosphatase inhibition | recombinant VHR phosphatase, pNPP absorbance | P51452 | AID 1654 | inhibition, % at 13.3 µM | actives 0.52% (n = 290,000); in the data active = inhibition above about 50%
Target sequence (P51452 whole entry, looked up): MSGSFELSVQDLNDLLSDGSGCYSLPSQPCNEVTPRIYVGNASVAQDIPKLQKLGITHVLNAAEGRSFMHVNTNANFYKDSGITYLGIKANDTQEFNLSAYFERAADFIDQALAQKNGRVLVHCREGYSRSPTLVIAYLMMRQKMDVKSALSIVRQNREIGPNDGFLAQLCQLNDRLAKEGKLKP
CCHF vOTU inh-1 = CCHFV vOTU protease inhibition; inhibition, % at 11.5 µM; Pep-AMC fluorescence; actives 0.55% (n = 370,000); also: 0% = vehicle wells with enzyme and 100% = no enzyme wells
SARS 3CLpro inh = SARS-CoV 3CLpro protease inhibition | recombinant SARS-CoV 3CLpro, quenched FRET peptide cleavage | inhibition, % at 6 µM | actives 0.14% (n = 290,000) | AID 1706; in the data active = inhibition above about 12%
CCHF vOTU inh-2 = CCHFV vOTU protease inhibition, confirmation. shares compounds with CCHF vOTU inh-1. Recombinant CCHFV vOTU, Pep-AMC fluorescence. inhibition, % at 11.5 µM. actives 17% (n = 1,900). AID 686976
* = called active by the depositor; · = not tested or not shown. Sampled rows, rich in hits. Any-hit rate of the full collection: about 4.7%. Rule as the data show it, unless noted: active = inhibition above about 30%; inactive = the rest.

SMILES	RecA splice inh	FBA Mtb inh	GDH-TPI counter	DUSP3 inh	CCHF vOTU inh-1	SARS 3CLpro inh	CCHF vOTU inh-2
COc1ccc(OC)c(S(=O)(=O)Oc2ccc(N)c3ccccc23)c1	17.2	0.6	20.0	·	29.8*	·	-13.8
O=C(Cc1ccc2cccnc2c1)c1ccc(O)cc1O	-1.3	-2.5	51.9*	4.4	48.1*	2.1	-6.0
Cn1cc(-c2ccc(C(=O)Nc3cccc(Oc4ccccc4)c3)c3occc23)cn1	·	2.7	-8.8	·	-12.9	·	·
Cc1ccc(CNC(=O)c2cc3c(=O)n4cccc(C)c4nc3n(CC3CCCO3)c2=N)cc1 (configuration not stated)	·	·	·	22.2	·	·	·
COC(=O)C1=C(C)N(Cc2ccccc2C(F)(F)F)C(=NCc2ccccc2)NC1c1ccc(Cl)cc1 (configuration not stated)	·	·	·	·	16.6	·	·
CCSc1nc(N)c2c3c(sc2n1)CN(C)CC3	-5.4	·	·	24.1	·	-4.0	·
Cn1cnnc1Sc1ccc(/C=C(\CCC(=O)O)c2nc3ccccc3s2)cc1[N+](=O)[O-]	1.3	-1.4	9.9	12.5	11.0	2.8	·
Cc1ccc(/C=N/Nc2nncn2N)cc1	-4.5	0.9	4.7	·	87.2*	-1.7	-17.1
Cc1ccc(NC(=O)CSc2nnc(-c3cc(-c4ccc(Cl)cc4)n[nH]3)n2N)cc1	·	·	·	·	99.1*	·	-1.3
CCCCCCCCN1C(=O)[C@@H](CC(=O)N2CCN(C(=O)C3CC3)CC2)C[C@@]2(C(=O)OC)C1=C[C@H](C(C)(C)C)O[C@@H]2C	·	·	·	·	37.7*	·	28.6
CCCCNC(=O)c1cn(CC)c2ccc(S(=O)(=O)N3CCCCCC3)cc2c1=O	-0.5	-1.7	9.2	8.0	3.0	-0.9	·
COc1ccccc1/C=C1\SC(=S)N(CC(=O)NC2CCS(=O)(=O)C2)C1=O (configuration not stated)	1.5	-1.4	22.3	-0.7	31.1*	-2.8	-0.1
CCOc1ccccc1C=NNC(=O)C1CC1	·	-1.3	13.6	·	21.3	·	·
CC(C)NC(=O)N[C@H]1C[C@@H]2O[C@@H](CO)CC[C@@H]2O[C@@H]1CCc1ccc(-c2ccccc2F)cc1	·	·	·	·	0.6	·	·
COC(=O)C1CN(Cc2ccc(F)cc2)CCS(=O)(=O)N1Cc1cn(Cc2ccc(F)cc2)nn1 (configuration not stated)	·	·	·	·	30.0*	·	-9.9
CCC(=O)NC(c1cccs1)c1cc([N+](=O)[O-])c2cccnc2c1OC (configuration not stated)	·	-8.1	16.5	·	124.4*	·	-8.0
Nc1ccc(C#Cc2ccc3oc4ccccc4c(=O)c3c2)cc1	3.0	3.4	17.9	·	-5.5	·	·
CCCCCCCCN1C(=O)[C@@H](CC(=O)NCc2cccc(C(F)(F)F)c2)C[C@@]2(C(=O)OC)C1=C[C@H](COCc1ccccc1)O[C@@H]2C	·	·	·	·	32.1*	·	23.4
O=C(Nc1nc2ncccn2c1-c1ccccc1)c1ccc(F)cc1	·	·	·	·	-7.6	·	·
COC(=O)C1=C(C)N(Cc2cccc(C(F)(F)F)c2)C(=NCc2ccc3c(c2)OCO3)NC1c1ccc(Cl)cc1 (configuration not stated)	·	·	·	·	8.8	·	·
Cc1sc(N)nc1-c1ccccc1	2.2	3.2	7.3	4.2	8.2	1.4	·
CC(=O)Nc1c([N+](=O)[O-])cc2c3c(cccc13)CC2	·	2.2	·	·	33.4*	·	-16.3
O=C(COc1ccccc1F)Nc1c2c(nn1-c1ccccc1)CS(=O)(=O)C2	2.2	-1.4	-2.4	17.5	8.5	0.8	·
CCN(C(=O)CCc1cn(CC)c2ccccc12)c1ccc(Oc2cccnc2)cc1	·	·	·	·	30.6*	·	-3.5
CCCCC(=Nc1ccc(N)cc1)C1=C(O)C(C(=O)OC)C(C)(C)CC1=O (configuration not stated)	-5.0	-0.7	25.0	26.9	91.9*	6.3	7.9
SMILES	RecA splice inh	FBA Mtb inh	GDH-TPI counter	DUSP3 inh	CCHF vOTU inh-1	SARS 3CLpro inh	CCHF vOTU inh-2
S=c1[nH]nc(C2CCCCC2)n1/N=C/C=C/c1ccccc1	3.2	3.0	17.2	9.7	32.2*	10.5	8.2
CCN(CCO)c1ccc(N=Cc2c(O)n(C)c(=S)[nH]c2=O)cc1	-5.5	-3.5	3.8	-18.9	31.9*	-0.5	-10.4
CC(=O)N1CCn2c3c(c(=O)c4cc(C)ccc42)CCC31 (configuration not stated)	·	-2.8	3.0	18.0	100.7*	-6.1	15.6
Cc1ccc(C)c(/C(O)=C2\C(=O)C(=O)N(CCCN3CCOCC3)C2c2cccnc2)c1 (configuration not stated)	-1.6	-2.5	53.5*	16.2	45.8*	-1.5	-16.0
C=Cc1cnc([N+](=O)[O-])n1C	·	-3.6	13.3	·	30.4*	·	-18.0
CC(=O)Nc1ccc(S(=O)(=O)N2CCC(C(=O)N[C@@H](C)C(=O)NC3CCCC3)CC2)cc1	1.9	5.7	-1.7	7.8	-5.5	1.8	·
CC(NS(=O)(=O)c1c(N)n(C)c(=O)n(C)c1=O)c1ccccc1 (configuration not stated)	0.9	0.9	-3.1	-13.9	30.4*	0.8	-15.4
CCCCn1c(-c2ccc(Cl)cc2)nc2c(=O)n(C)c(=O)[nH]c21	·	16.9	0.0	-9.5	6.8	-2.4	·
CCOC(=O)c1c(NC(=O)COC(=O)Cn2cnc3ccccc32)sc2c1CCC(C)C2 (configuration not stated)	·	0.7	12.2	1.3	46.7*	4.3	8.8
CCOc1ccc(NC(=O)CN(C)C(=O)c2ccc(C)o2)cc1OCC	-0.8	1.6	-5.7	-20.5	31.7*	2.5	-23.3
CCOc1ccc(N(CC(=O)Nc2ccc(OC)cc2OC)S(=O)(=O)c2c(C)[nH]c(=O)[nH]c2=O)cc1	5.1	5.2	5.7	-3.6	7.2	3.7	·
O=C(/C=C/c1ccccc1)Nc1cc(NC(=O)/C=C/c2ccccc2)cc(C(=O)O)c1	3.8	-0.2	17.6	-3.2	35.6*	4.2	8.4
COCCCn1c(C(=O)NC2CCCCC2C)cc2c(=O)n3cccc(C)c3nc21 (configuration not stated)	1.2	4.7	-3.9	-18.0	-10.5	3.4	·
Cc1ccccc1N=Cc1cccc(O)c1O	-2.6	-5.4	3.7	-8.5	·	3.0	·
NC(=S)NN=Cc1nccc2c(N)cccc12	·	-8.0	17.7	·	64.2*	·	28.3
O=C(O)CSc1cc(C(=O)c2cc(F)ccc2O)cn2c(=O)c3c(-c4ccccc4)csc3nc12	8.8	9.2	23.4	31.3	32.9*	-0.3	6.3
COc1ccc(OCC(=O)N/N=C2\CCCCc3ccccc32)cc1	4.2	2.9	2.5	16.9	7.8	-2.6	·
COc1ccc(-c2cc(=O)oc3cc(OC(C)C(=O)O)ccc23)cc1 (configuration not stated)	-1.7	3.5	6.6	25.6	0.1	3.7	·
